# Target: AgAbp1
# Test: SPOT peptide array binding signal intensity (averaged, normalized) (arbitrary units (background-subtracted, floor 0; scale differs between SH3 domains)); higher = stronger binding of the SH3 domain to the peptide
# Procedure, shortened: (§1)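 Detection of bound protein relied on anti-GST antibody, an HRP anti-mouse secondary and luminol, with imaging and quantification in Genespotter. The bound protein was GST-fused SH3 domains from four yeast species, incubated at 10 μg/ml overnight at 4°C in TBS-based blocking buffer on cellulose membranes carrying synthetic 15-mer peptides with cysteines replaced by serines. Binding signal is normalized, background-subtracted spot intensity averaged over replicates, in arbitrary units that differ between domains.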
row,Binder,SPOT peptide array binding signal intensity
1,VTHRLRISIPGITGR,9
2,LEFRAILFIPKRAPF,9

# Target: AgBbc1
# Test: as above
# Procedure, shortened: as §1
row,Binder,SPOT peptide array binding signal intensity
1,VTHRLRISIPGITGR,193
2,LEFRAILFIPKRAPF,11.8

# Target: AgBem1-D1
# Test: as above
# Procedure, shortened: as §1
row,Binder,SPOT peptide array binding signal intensity
1,VTHRLRISIPGITGR,126
2,LEFRAILFIPKRAPF,198

# Target: AgBzz1-D1
# Test: as above
# Procedure, shortened: as §1
row,Binder,SPOT peptide array binding signal intensity
1,VTHRLRISIPGITGR,58
2,LEFRAILFIPKRAPF,30.5

# Target: AgBzz1-D2
# Test: as above
# Procedure, shortened: as §1
row,Binder,SPOT peptide array binding signal intensity
1,VTHRLRISIPGITGR,136
2,LEFRAILFIPKRAPF,37

# Target: AgCyk3
# Test: as above
# Procedure, shortened: as §1
row,Binder,SPOT peptide array binding signal intensity
1,VTHRLRISIPGITGR,25
2,LEFRAILFIPKRAPF,4

# Target: AgFus1
# Test: as above
# Procedure, shortened: as §1
row,Binder,SPOT peptide array binding signal intensity
1,VTHRLRISIPGITGR,1200
2,LEFRAILFIPKRAPF,2310

# Target: AgHof1
# Test: as above
# Procedure, shortened: as §1
row,Binder,SPOT peptide array binding signal intensity
1,VTHRLRISIPGITGR,20.8
2,LEFRAILFIPKRAPF,52.8

# Target: AgHse1
# Test: as above
# Procedure, shortened: as §1
row,Binder,SPOT peptide array binding signal intensity
1,VTHRLRISIPGITGR,650
2,LEFRAILFIPKRAPF,654

# Target: AgLsb1
# Test: as above
# Procedure, shortened: as §1
row,Binder,SPOT peptide array binding signal intensity
1,VTHRLRISIPGITGR,4.5
2,LEFRAILFIPKRAPF,1.5

# Target: AgLsb4
# Test: as above
# Procedure, shortened: as §1
row,Binder,SPOT peptide array binding signal intensity
1,VTHRLRISIPGITGR,430
2,LEFRAILFIPKRAPF,989

# Target: AgMyo5
# Test: as above
# Procedure, shortened: as §1
row,Binder,SPOT peptide array binding signal intensity
1,VTHRLRISIPGITGR,1.75
2,LEFRAILFIPKRAPF,≤ 0

# Target: AgNbp2
# Test: as above
# Procedure, shortened: as §1
row,Binder,SPOT peptide array binding signal intensity
1,VTHRLRISIPGITGR,123
2,LEFRAILFIPKRAPF,558

# Target: AgRvs167
# Test: as above
# Procedure, shortened: as §1
row,Binder,SPOT peptide array binding signal intensity
1,VTHRLRISIPGITGR,20
2,LEFRAILFIPKRAPF,8.17

# Target: AgSho1
# Test: as above
# Procedure, shortened: as §1
row,Binder,SPOT peptide array binding signal intensity
1,VTHRLRISIPGITGR,146
2,LEFRAILFIPKRAPF,850

# Target: AgSla1-D1-D2
# Test: as above
# Procedure, shortened: as §1
row,Binder,SPOT peptide array binding signal intensity
1,VTHRLRISIPGITGR,88
2,LEFRAILFIPKRAPF,14

# Target: AgSla1-D3
# Test: as above
# Procedure, shortened: as §1
row,Binder,SPOT peptide array binding signal intensity
1,VTHRLRISIPGITGR,3
2,LEFRAILFIPKRAPF,4.25

# Target: CaAbp1-D1
# Test: as above
# Procedure, shortened: as §1
row,Binder,SPOT peptide array binding signal intensity
1,VTHRLRISIPGITGR,286
2,LEFRAILFIPKRAPF,56

# Target: CaAbp1-D2
# Test: as above
# Procedure, shortened: as §1
row,Binder,SPOT peptide array binding signal intensity
1,VTHRLRISIPGITGR,146
2,LEFRAILFIPKRAPF,58

# Target: CaBbc1
# Test: as above
# Procedure, shortened: as §1
row,Binder,SPOT peptide array binding signal intensity
1,VTHRLRISIPGITGR,234
2,LEFRAILFIPKRAPF,68

# Target: CaBem1-D1
# Test: as above
# Procedure, shortened: as §1
row,Binder,SPOT peptide array binding signal intensity
1,VTHRLRISIPGITGR,36
2,LEFRAILFIPKRAPF,5

# Target: CaBzz1-D1
# Test: as above
# Procedure, shortened: as §1
row,Binder,SPOT peptide array binding signal intensity
1,VTHRLRISIPGITGR,252
2,LEFRAILFIPKRAPF,212

# Target: CaBzz1-D2
# Test: as above
# Procedure, shortened: as §1
row,Binder,SPOT peptide array binding signal intensity
1,VTHRLRISIPGITGR,114
2,LEFRAILFIPKRAPF,109

# Target: CaCyk3
# Test: as above
# Procedure, shortened: as §1
row,Binder,SPOT peptide array binding signal intensity
1,VTHRLRISIPGITGR,39.5
2,LEFRAILFIPKRAPF,16.5

# Target: CaFus1
# Test: as above
# Procedure, shortened: as §1
row,Binder,SPOT peptide array binding signal intensity
1,VTHRLRISIPGITGR,1410
2,LEFRAILFIPKRAPF,5550

# Target: CaHof1
# Test: as above
# Procedure, shortened: as §1
row,Binder,SPOT peptide array binding signal intensity
1,VTHRLRISIPGITGR,1.75
2,LEFRAILFIPKRAPF,6

# Target: CaHse1
# Test: as above
# Procedure, shortened: as §1
row,Binder,SPOT peptide array binding signal intensity
1,VTHRLRISIPGITGR,56.8
2,LEFRAILFIPKRAPF,267

# Target: CaLsb1
# Test: as above
# Procedure, shortened: as §1
row,Binder,SPOT peptide array binding signal intensity
1,VTHRLRISIPGITGR,1.25
2,LEFRAILFIPKRAPF,19

# Target: CaLsb4
# Test: as above
# Procedure, shortened: as §1
row,Binder,SPOT peptide array binding signal intensity
1,VTHRLRISIPGITGR,47.5
2,LEFRAILFIPKRAPF,81

# Target: CaMyo5
# Test: as above
# Procedure, shortened: as §1
row,Binder,SPOT peptide array binding signal intensity
1,VTHRLRISIPGITGR,34
2,LEFRAILFIPKRAPF,13.2

# Target: CaNbp2
# Test: as above
# Procedure, shortened: as §1
row,Binder,SPOT peptide array binding signal intensity
1,LEFRAILFIPKRAPF,1090

# Target: CaRvs167
# Test: as above
# Procedure, shortened: as §1
row,Binder,SPOT peptide array binding signal intensity
1,LEFRAILFIPKRAPF,224

# Target: CaRvs167-3
# Test: as above
# Procedure, shortened: as §1
row,Binder,SPOT peptide array binding signal intensity
1,LEFRAILFIPKRAPF,268

# Target: CaSho1
# Test: as above
# Procedure, shortened: as §1
row,Binder,SPOT peptide array binding signal intensity
1,LEFRAILFIPKRAPF,2030

# Target: CaSla1-D1-D2
# Test: as above
# Procedure, shortened: as §1
row,Binder,SPOT peptide array binding signal intensity
1,LEFRAILFIPKRAPF,49

# Target: CaSla1-D3
# Test: as above
# Procedure, shortened: as §1
row,Binder,SPOT peptide array binding signal intensity
1,LEFRAILFIPKRAPF,249

# Target: ScAbp1
# Test: as above
# Procedure, shortened: as §1
row,Binder,SPOT peptide array binding signal intensity
1,LEFRAILFIPKRAPF,5

# Target: ScBbc1
# Test: as above
# Procedure, shortened: as §1
row,Binder,SPOT peptide array binding signal intensity
1,LEFRAILFIPKRAPF,0.25

# Target: ScBem1-D1
# Test: as above
# Procedure, shortened: as §1
row,Binder,SPOT peptide array binding signal intensity
1,LEFRAILFIPKRAPF,18

# Target: ScBzz1-D1
# Test: as above
# Procedure, shortened: as §1
row,Binder,SPOT peptide array binding signal intensity
1,LEFRAILFIPKRAPF,25.5

# Target: ScBzz1-D2
# Test: as above
# Procedure, shortened: as §1
row,Binder,SPOT peptide array binding signal intensity
1,LEFRAILFIPKRAPF,162

# Target: ScCyk3
# Test: as above
# Procedure, shortened: as §1
row,Binder,SPOT peptide array binding signal intensity
1,LEFRAILFIPKRAPF,35

# Target: ScFus1
# Test: as above
# Procedure, shortened: as §1
row,Binder,SPOT peptide array binding signal intensity
1,LEFRAILFIPKRAPF,3610

# Target: ScHof1
# Test: as above
# Procedure, shortened: as §1
row,Binder,SPOT peptide array binding signal intensity
1,LEFRAILFIPKRAPF,1

# Target: ScHse1
# Test: as above
# Procedure, shortened: as §1
row,Binder,SPOT peptide array binding signal intensity
1,LEFRAILFIPKRAPF,1790

# Target: ScLsb1
# Test: as above
# Procedure, shortened: as §1
row,Binder,SPOT peptide array binding signal intensity
1,LEFRAILFIPKRAPF,2

# Target: ScLsb2
# Test: as above
# Procedure, shortened: as §1
row,Binder,SPOT peptide array binding signal intensity
1,LEFRAILFIPKRAPF,≤ 0

# Target: ScLsb3
# Test: as above
# Procedure, shortened: as §1
row,Binder,SPOT peptide array binding signal intensity
1,LEFRAILFIPKRAPF,164

# Target: ScLsb4
# Test: as above
# Procedure, shortened: as §1
row,Binder,SPOT peptide array binding signal intensity
1,LEFRAILFIPKRAPF,11.5

# Target: ScMyo3
# Test: as above
# Procedure, shortened: as §1
row,Binder,SPOT peptide array binding signal intensity
1,LEFRAILFIPKRAPF,≤ 0

# Target: ScMyo5
# Test: as above
# Procedure, shortened: as §1
row,Binder,SPOT peptide array binding signal intensity
1,LEFRAILFIPKRAPF,4

# Target: ScNbp2
# Test: as above
# Procedure, shortened: as §1
row,Binder,SPOT peptide array binding signal intensity
1,LEFRAILFIPKRAPF,593

# Target: ScPex13
# Test: as above
# Procedure, shortened: as §1
row,Binder,SPOT peptide array binding signal intensity
1,LEFRAILFIPKRAPF,186

# Target: ScRvs167
# Test: as above
# Procedure, shortened: as §1
row,Binder,SPOT peptide array binding signal intensity
1,LEFRAILFIPKRAPF,29.2

# Target: ScSho1
# Test: as above
# Procedure, shortened: as §1
row,Binder,SPOT peptide array binding signal intensity
1,LEFRAILFIPKRAPF,3570

# Target: ScSla1-D1-D2
# Test: as above
# Procedure, shortened: as §1
row,Binder,SPOT peptide array binding signal intensity
1,LEFRAILFIPKRAPF,37.5

# Target: ScSla1-D3
# Test: as above
# Procedure, shortened: as §1
row,Binder,SPOT peptide array binding signal intensity
1,LEFRAILFIPKRAPF,94.5

# Target: SpAbp1-D1
# Test: as above
# Procedure, shortened: as §1
row,Binder,SPOT peptide array binding signal intensity
1,LEFRAILFIPKRAPF,30

# Target: SpBbc1
# Test: as above
# Procedure, shortened: as §1
row,Binder,SPOT peptide array binding signal intensity
1,LEFRAILFIPKRAPF,11.5

# Target: SpBzz1-D1
# Test: as above
# Procedure, shortened: as §1
row,Binder,SPOT peptide array binding signal intensity
1,LEFRAILFIPKRAPF,220

# Target: SpBzz1-D2
# Test: as above
# Procedure, shortened: as §1
row,Binder,SPOT peptide array binding signal intensity
1,LEFRAILFIPKRAPF,0.5

# Target: SpCyk3
# Test: as above
# Procedure, shortened: as §1
row,Binder,SPOT peptide array binding signal intensity
1,LEFRAILFIPKRAPF,10.5

# Target: SpHof1
# Test: as above
# Procedure, shortened: as §1
row,Binder,SPOT peptide array binding signal intensity
1,LEFRAILFIPKRAPF,61.5

# Target: SpHof1-2
# Test: as above
# Procedure, shortened: as §1
row,Binder,SPOT peptide array binding signal intensity
1,LEFRAILFIPKRAPF,29.5

# Target: SpHof1-3
# Test: as above
# Procedure, shortened: as §1
row,Binder,SPOT peptide array binding signal intensity
1,LEFRAILFIPKRAPF,418

# Target: SpHse1
# Test: as above
# Procedure, shortened: as §1
row,Binder,SPOT peptide array binding signal intensity
1,LEFRAILFIPKRAPF,1270

# Target: SpLsb1
# Test: as above
# Procedure, shortened: as §1
row,Binder,SPOT peptide array binding signal intensity
1,LEFRAILFIPKRAPF,≤ 0

# Target: SpLsb4
# Test: as above
# Procedure, shortened: as §1
row,Binder,SPOT peptide array binding signal intensity
1,LEFRAILFIPKRAPF,10

# Target: SpMyo1
# Test: as above
# Procedure, shortened: as §1
row,Binder,SPOT peptide array binding signal intensity
1,LEFRAILFIPKRAPF,11

# Target: SpNbp2
# Test: as above
# Procedure, shortened: as §1
row,Binder,SPOT peptide array binding signal intensity
1,LEFRAILFIPKRAPF,1170

# Target: SpPex13
# Test: as above
# Procedure, shortened: as §1
row,Binder,SPOT peptide array binding signal intensity
1,LEFRAILFIPKRAPF,127

# Target: SpRvs167
# Test: as above
# Procedure, shortened: as §1
row,Binder,SPOT peptide array binding signal intensity
1,LEFRAILFIPKRAPF,17.3

# Target: SpSla1-D1-D2
# Test: as above
# Procedure, shortened: as §1
row,Binder,SPOT peptide array binding signal intensity
1,LEFRAILFIPKRAPF,≤ 0

# Target: SpSla1-D3
# Test: as above
# Procedure, shortened: as §1
row,Binder,SPOT peptide array binding signal intensity
1,LEFRAILFIPKRAPF,66.5

# — the supplement of paper PMC4466140
